Screens as filed in PubChem.
Sampled rows, rich in hits. Any-hit rate of the full collection: about 3.9%.
BoNT-A LC inh2 = BoNT/A light chain protease inhibitors, primary screen, biochemical, flow cytometry, MLPCN library; Botulinum neurotoxin type A light chain protease (Clostridium botulinum A str. ATCC 3502); multiplex microsphere protease substrate cleavage; inhibition, % at 10 µM; 360,000 compounds, 0.17% hits; AID 588499, 2011; also: plate controls were buffer without enzyme for full effect and enzyme alone for no effect
VHR inh abs = VHR1 phosphatase inhibitors, primary screen, biochemical, absorbance, uHTS | Dual specificity protein phosphatase 3 (Homo sapiens), P51452 | recombinant VHR phosphatase, pNPP absorbance | inhibition, % at 13.3 µM | 290,000 compounds, 0.52% hits; in the data active = inhibition above about 50%
Target sequence (P51452 whole entry, looked up): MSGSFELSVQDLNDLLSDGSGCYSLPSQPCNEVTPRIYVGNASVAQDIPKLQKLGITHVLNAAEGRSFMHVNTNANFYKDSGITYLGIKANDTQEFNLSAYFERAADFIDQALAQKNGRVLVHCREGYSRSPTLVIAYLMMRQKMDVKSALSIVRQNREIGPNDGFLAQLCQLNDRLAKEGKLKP
Anthrax LF inh2 = Bacillus anthracis LF protease inhibitors, primary screen, biochemical, multiplex microsphere, MLPCN library; 360,000 compounds, 0.12% hits; AID 588501, 2011; inhibition, % at 10 µM; multiplex microsphere protease cleavage assay; also: plate controls were buffer without enzyme for full effect and enzyme alone for no effect
Autofluor counter = compound fluorescence in toxin protease inhibitor counterscreen; AID 624483; compound autofluorescence counterscreen, microsphere flow cytometry; stronger effect = higher value; fluorescence intensity (no concentration beside the values); 360,000 compounds, 3.1% hits; in the data active = fluorescence intensity above about 16000; inconclusive = no clear call, values can overlap the other calls
3CLpro inhibitor = SARS-CoV 3CLpro protease inhibitors, primary screen, biochemical, quenched FRET; Replicase polyprotein 1ab (Severe acute respiratory syndrome coronavirus), P0C6X7; recombinant SARS-CoV 3CLpro, quenched FRET peptide cleavage; inhibition, % at 6 µM; 290,000 compounds, 0.14% hits; in the data active = inhibition above about 12%
BoNT-F LC inh = BoNT/F light chain protease inhibitors, primary screen, biochemical, flow cytometry, MLPCN library; Multiplex microsphere protease cleavage assay; inhibition, % at 10 µM; Botulinum neurotoxin type F light chain protease (Clostridium botulinum); 360,000 compounds, 0.22% hits; in the data active = inhibition above about 35%, passing the limit was not always enough; inconclusive = no clear call, values can overlap the other calls; also: plate controls were buffer without enzyme for full effect and enzyme alone for no effect
* marks the source's active call; other numbers are inactive results; ? = inconclusive; . = no result given. Rule as the data show it, unless noted: active = inhibition above about 30%; inconclusive = no clear call, values can overlap the other calls; inactive = below that.

SMILES	BoNT-A LC inh2	VHR inh abs	Anthrax LF inh2	Autofluor counter	3CLpro inhibitor	BoNT-F LC inh
COc1ccccc1NS(=O)(=O)c1cccc(NS(=O)(=O)c2cc(C(=O)O)ccc2Cl)c1	1	.	0	3854	.	-6
O=C(Nc1ccc(Br)cc1)c1cccnc1N1CCCCC1	8	19	-8	21086*	-1	5
Cc1ccc(S(=O)(=O)N2CCN(c3nc(C(C)C)c4c(c3C#N)CC(C)(C)OC4)CC2)cc1	4	8	-1	22172*	-1	7
CCN(Cc1ccccc1)C(=O)C1CCN(Cc2ccc(OC)c(OC)c2OC)CC1	?	22	1	22911*	-5	-1
O=C(NCCCN1CCC(Cc2ccccc2)CC1)C1CCN(S(=O)(=O)N2CCC3(CC2)OCCO3)CC1	0	6	-5	4777	-2	-1
COc1ccc(CCN2C(=O)C3C4C=CC(C3C2=O)C2C(=O)N(CCc3ccc(OC)c(OC)c3)C(=O)C42)cc1OC (configuration not stated)	2	-30	-5	19991*	4	2
CN(c1cccc(Cl)c1)S(=O)(=O)c1cccc(C(=O)Nc2nc3ccccc3[nH]2)c1	-2	51*	-4	2481	3	-19
COc1ccc(C(O)P(=O)(Oc2ccccc2)Oc2ccccc2)cc1 (configuration not stated)	10	.	8	3061	5	5
O=C1C2C3C=CC(CC3)C2C(=O)N1c1ccc(Br)cc1[N+](=O)[O-] (configuration not stated)	-4	16	-2	3915	2	-24
O=C1NN(c2cccc(Br)c2)C(=O)/C1=C/c1ccc(-c2cc([N+](=O)[O-])ccc2O)o1	-1	91*	-7	4447	2	-4
CCN(CC)c1c(C)nc2ccc(C(=O)N3CCN(C(=O)c4ccco4)CC3)cn12	0	.	-2	3935	.	4
COc1ccc2nc(NC(=O)CN(c3ccc(C)cc3)S(=O)(=O)c3c(C)nn(C)c3C)sc2c1	-4	10	-4	20805*	-1	-6
CCOc1ccc(N(CC(=O)Nc2ccc(OC)cc2)S(=O)(=O)c2c(C)noc2C)cc1	0	29	-16	4033	-6	-3
COC(=O)c1ccc(OCC(=O)c2ccc(O)cc2O)cc1	-3	12	-1	24431*	3	-5
Cn1c(=O)c(=O)n(C)c2cc(S(=O)(=O)N3CCN(c4cccc(C(F)(F)F)c4)CC3)ccc21	-1	10	0	21964*	-1	0
Nc1c(C(=O)Nc2cccc(F)c2)nnn1-c1ccc2c(c1)OCCO2	-1	26	-5	5815	-7	0
O=C(NCCN1CCOCC1)c1cc(-c2ccc(Cl)cc2)on1	?	38	-3	17467*	-3	-5
C/C=C/C(=O)Nc1cccc(C2=NOC3(C2)C[C@H](C(N)=O)N(C(=O)c2ccccc2C(=O)c2ccccc2)C3)c1 (some centres not stated)	.	0	.	.	.	.
O=C(NNC(=O)c1ccc(S(=O)(=O)N2CCOCC2)cc1)c1ccccc1	2	12	-4	3693	0	45*
Cc1cc(C)n(-c2nc3ccccc3n3cnnc23)n1	1	2	-4	4280	2	0
Cn1ccsc1=NC(=O)c1cccc(C#N)c1	0	20	-2	5933	1	0
CCc1nc(-c2cc3ccc(C)cc3[nH]c2=O)no1	0	28	2	9970	6	-1
COc1ccc(/C=C/c2nnc(NC(=O)CSc3ccc(C)cc3)s2)cc1	0	-4	-6	5811	5	-6
CC(C)CC(C(=O)NC1CCCCC1)N(Cc1ccccc1)C(=O)c1snc(C(N)=O)c1N (configuration not stated)	-4	58*	2	3085	2	-10
COc1ccccc1Oc1ccccc1C(=O)O	1	6	1	16152*	1	0
SMILES	BoNT-A LC inh2	VHR inh abs	Anthrax LF inh2	Autofluor counter	3CLpro inhibitor	BoNT-F LC inh
O=C(CSc1ccc(Br)cc1)Nc1ccccc1N1CCOCC1	2	-5	1	5821	2	-3
CC(=O)N(Cc1ccccc1C)c1cccc(C)c1C	0	25	2	3648	6	-6
O=C(O)/C(=C\c1ccccc1OC(F)F)c1ccc(-c2ccccc2)cc1	-2	-4	2	5903	4	-5
CC(=O)NC12CC3CC(CC(CC(=O)O)(C3)C1)C2	3	19	1	21352*	1	5
O=C1C=C(c2ccccc2)CO1	0	.	0	3594	.	-6
CCc1ccccc1NC(=O)CSc1nc2n[nH]c(C)c2c(=N)n1-c1ccc(OC)cc1	0	18	-3	4967	0	3
CN(C(=O)c1ccccc1Cl)c1ccccc1C(=O)NCc1ccccc1	-1	53*	1	?	-6	-6
COc1ccccc1Oc1cc(C#N)c(C#N)cc1-n1nnc2ccccc21	2	19	-8	22329*	-2	2
CCn1cc(CN2CCC(n3nccc3NC(=O)C3CCCC3)CC2)cn1	0	14	-2	6301	0	-1
CCOC(=O)c1sc(NC(=O)c2ccc(CC)s2)nc1C	2	-5	-2	19861*	-2	2
CCOC(=O)CSc1nc2sc3c(c2c(=O)n1C1CCCCC1)CCN(C)C3	74*	4	49*	4970	-3	15
COc1ccc(C(=O)N(CN2CCCC2=O)c2cc(C)on2)cc1OC	4	33	2	21141*	-9	6
CC(C)OCCCNC(=O)c1ccncc1	2	23	2	18964*	-1	3
CC(=O)Nc1cccc(-c2ccnc3c2CC(C(=O)Nc2ccc(Cl)cc2)O3)c1 (configuration not stated)	0	.	0	3716	.	-1
CCCCN1C(=O)C(CC(=O)NCC2CCCCC2)CC(C(=O)N2CCOCC2)=C1C (configuration not stated)	-1	.	-1	3622	.	-4
Cc1ccc2c(c1)CCCN2C(=O)C1CCCO1 (configuration not stated)	-3	-16	-2	22991*	3	-2
O=C(C1CCC(=O)N1C1CCCC1)N1CCC2(CC1)OCCO2 (configuration not stated)	0	10	-5	20240*	-2	1
NC(=O)c1ccc(-c2nnc(Nc3ccc(S(N)(=O)=O)cc3)c3ccccc23)cc1	-2	-15	-4	3705	6	11
